The text below walks through data of ChEMBL document CHEMBL1961873, “Compounds: GSK PKIS; Assays: Nanosyn kinase panel” (2012).

Test [1] deals with T1, Mitogen-activated protein kinase 12 (Homo sapiens) (UniProt P53778).
T1 sequence (whole entry): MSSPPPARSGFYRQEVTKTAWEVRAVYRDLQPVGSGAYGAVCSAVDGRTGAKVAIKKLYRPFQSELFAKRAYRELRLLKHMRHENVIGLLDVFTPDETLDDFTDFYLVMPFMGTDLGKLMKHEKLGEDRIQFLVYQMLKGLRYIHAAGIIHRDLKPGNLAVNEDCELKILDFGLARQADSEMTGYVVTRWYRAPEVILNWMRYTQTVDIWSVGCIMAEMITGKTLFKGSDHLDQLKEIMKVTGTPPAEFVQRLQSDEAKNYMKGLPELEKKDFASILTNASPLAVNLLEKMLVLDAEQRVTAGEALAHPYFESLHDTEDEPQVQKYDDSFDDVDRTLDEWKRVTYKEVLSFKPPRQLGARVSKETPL
The note with it: at 1 µM.

Test [2] has as its target SRSF protein kinase 1 (Homo sapiens) (UniProt Q96SB4). The following applies: at 0.1 µM.
For test [3] the target is unchanged. The note with it: at 1 µM.
In test [4] the target is Phosphatidylinositol 4,5-bisphosphate 3-kinase catalytic subunit alpha isoform (Homo sapiens) (UniProt P42336). The note with it: at 0.1 µM.
Chain of Phosphatidylinositol 4,5-bisphosphate 3-kinase catalytic subunit alpha isoform (Homo sapiens) (P42336 whole entry, canonical isoform): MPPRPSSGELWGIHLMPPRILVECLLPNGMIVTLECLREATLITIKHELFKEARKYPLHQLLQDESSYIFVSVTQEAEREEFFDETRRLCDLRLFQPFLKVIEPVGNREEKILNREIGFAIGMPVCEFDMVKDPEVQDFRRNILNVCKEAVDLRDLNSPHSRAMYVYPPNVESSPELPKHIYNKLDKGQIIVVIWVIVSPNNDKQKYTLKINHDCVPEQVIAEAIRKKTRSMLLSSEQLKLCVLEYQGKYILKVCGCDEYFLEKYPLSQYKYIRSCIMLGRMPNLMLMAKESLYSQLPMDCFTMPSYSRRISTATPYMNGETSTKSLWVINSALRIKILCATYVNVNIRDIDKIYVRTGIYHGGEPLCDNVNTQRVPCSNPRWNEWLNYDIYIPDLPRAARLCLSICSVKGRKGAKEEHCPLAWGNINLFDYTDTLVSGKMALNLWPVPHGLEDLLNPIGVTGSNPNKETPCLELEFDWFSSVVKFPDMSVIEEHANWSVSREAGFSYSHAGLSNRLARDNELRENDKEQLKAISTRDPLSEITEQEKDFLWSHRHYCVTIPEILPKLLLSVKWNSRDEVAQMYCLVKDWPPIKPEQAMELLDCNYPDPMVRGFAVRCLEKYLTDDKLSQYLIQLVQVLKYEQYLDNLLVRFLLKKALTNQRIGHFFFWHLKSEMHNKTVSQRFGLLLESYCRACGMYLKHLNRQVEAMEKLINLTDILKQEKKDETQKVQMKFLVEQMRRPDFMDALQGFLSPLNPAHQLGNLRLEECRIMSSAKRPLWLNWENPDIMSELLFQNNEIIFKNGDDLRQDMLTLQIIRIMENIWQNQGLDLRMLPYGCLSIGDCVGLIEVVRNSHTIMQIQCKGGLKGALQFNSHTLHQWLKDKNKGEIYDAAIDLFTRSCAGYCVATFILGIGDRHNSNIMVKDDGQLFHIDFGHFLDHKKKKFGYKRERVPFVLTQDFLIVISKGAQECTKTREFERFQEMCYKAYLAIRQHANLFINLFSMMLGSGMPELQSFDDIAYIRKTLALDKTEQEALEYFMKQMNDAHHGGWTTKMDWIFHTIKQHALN
The target is the same in test [5]. The note with it: at 1 µM.
Test [6] concerns the target T2, Phosphatidylinositol 4,5-bisphosphate 3-kinase catalytic subunit delta isoform (Homo sapiens) (UniProt O00329).
T2 sequence (whole entry): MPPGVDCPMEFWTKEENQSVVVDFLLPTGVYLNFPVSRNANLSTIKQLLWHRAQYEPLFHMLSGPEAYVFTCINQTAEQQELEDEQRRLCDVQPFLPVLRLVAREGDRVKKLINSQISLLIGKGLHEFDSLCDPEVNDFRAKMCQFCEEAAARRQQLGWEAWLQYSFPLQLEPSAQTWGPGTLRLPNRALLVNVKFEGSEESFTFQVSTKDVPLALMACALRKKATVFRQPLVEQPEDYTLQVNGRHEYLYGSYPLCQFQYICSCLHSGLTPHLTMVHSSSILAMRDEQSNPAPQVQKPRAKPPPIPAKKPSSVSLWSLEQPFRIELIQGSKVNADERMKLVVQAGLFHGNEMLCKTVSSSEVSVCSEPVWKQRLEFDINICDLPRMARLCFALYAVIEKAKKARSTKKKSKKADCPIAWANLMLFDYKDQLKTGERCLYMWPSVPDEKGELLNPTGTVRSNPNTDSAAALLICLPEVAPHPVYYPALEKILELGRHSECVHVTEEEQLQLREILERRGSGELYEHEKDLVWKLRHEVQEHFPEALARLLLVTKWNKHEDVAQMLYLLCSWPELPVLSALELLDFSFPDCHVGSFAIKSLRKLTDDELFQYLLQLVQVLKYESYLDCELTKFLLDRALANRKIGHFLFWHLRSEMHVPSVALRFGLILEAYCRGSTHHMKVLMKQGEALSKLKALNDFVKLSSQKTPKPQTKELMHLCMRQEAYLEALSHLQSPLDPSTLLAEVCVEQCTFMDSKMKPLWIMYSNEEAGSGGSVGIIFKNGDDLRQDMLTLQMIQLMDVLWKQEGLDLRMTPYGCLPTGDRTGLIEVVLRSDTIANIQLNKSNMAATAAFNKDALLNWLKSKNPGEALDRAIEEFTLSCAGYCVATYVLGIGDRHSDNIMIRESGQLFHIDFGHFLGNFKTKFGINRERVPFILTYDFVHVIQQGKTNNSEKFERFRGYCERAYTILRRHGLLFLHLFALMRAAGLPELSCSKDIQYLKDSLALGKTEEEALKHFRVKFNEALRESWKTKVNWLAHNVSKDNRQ
The following applies: at 0.1 µM.

The target in test [7] is T2, Phosphatidylinositol 4,5-bisphosphate 3-kinase catalytic subunit delta isoform (Homo sapiens). The following applies: at 1 µM.
Test [8] concerns the target Phosphatidylinositol 4-kinase beta (Homo sapiens) (UniProt Q9UBF8). The note with it: at 0.1 µM.
The target is the same in test [9]. The following applies: at 1 µM.
The target of test [10] is Sphingosine kinase 1 (Homo sapiens) (UniProt Q9NYA1). The note with it: at 0.1 µM.
Chain of Sphingosine kinase 1 (Homo sapiens) (Q9NYA1 whole entry): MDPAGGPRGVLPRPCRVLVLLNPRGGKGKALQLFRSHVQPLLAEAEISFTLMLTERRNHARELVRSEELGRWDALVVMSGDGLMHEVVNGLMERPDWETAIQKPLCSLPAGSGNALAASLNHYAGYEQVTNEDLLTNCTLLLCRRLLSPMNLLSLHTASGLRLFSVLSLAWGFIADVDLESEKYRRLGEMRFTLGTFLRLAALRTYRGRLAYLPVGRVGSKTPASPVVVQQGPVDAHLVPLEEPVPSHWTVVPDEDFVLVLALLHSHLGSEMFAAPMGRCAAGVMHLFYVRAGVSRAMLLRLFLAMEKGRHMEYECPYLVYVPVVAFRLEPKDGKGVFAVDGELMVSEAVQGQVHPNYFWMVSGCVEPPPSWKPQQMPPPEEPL
Test [11] has the same target. The note with it: at 1 µM.
Test [12] concerns the target T3, Sphingosine kinase 2 (Homo sapiens) (UniProt Q9NRA0).
T3 sequence (whole entry): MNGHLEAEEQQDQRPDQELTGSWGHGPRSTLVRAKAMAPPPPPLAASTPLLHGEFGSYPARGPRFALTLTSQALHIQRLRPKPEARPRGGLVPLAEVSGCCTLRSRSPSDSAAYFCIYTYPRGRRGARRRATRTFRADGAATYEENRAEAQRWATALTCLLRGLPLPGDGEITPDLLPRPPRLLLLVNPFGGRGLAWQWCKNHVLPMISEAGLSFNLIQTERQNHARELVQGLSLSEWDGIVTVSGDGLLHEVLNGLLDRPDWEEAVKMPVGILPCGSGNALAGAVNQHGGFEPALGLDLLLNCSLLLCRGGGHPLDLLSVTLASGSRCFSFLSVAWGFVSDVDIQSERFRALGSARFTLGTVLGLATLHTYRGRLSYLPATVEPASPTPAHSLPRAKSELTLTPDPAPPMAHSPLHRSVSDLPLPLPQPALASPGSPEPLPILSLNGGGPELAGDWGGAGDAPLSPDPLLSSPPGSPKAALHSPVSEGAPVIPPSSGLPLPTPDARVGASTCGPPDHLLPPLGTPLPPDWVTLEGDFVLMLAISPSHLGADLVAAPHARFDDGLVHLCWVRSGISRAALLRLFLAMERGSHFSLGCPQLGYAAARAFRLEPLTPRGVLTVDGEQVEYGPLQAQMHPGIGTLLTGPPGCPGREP
The following applies: at 0.1 µM.

Test [13] has as its target T3, Sphingosine kinase 2 (Homo sapiens). The following applies: at 1 µM.
The target of test [14] is Casein kinase II subunit alpha (Homo sapiens) (UniProt P68400). The following applies: at 0.1 µM.
Chain of Casein kinase II subunit alpha (Homo sapiens) (P68400 whole entry, looked up): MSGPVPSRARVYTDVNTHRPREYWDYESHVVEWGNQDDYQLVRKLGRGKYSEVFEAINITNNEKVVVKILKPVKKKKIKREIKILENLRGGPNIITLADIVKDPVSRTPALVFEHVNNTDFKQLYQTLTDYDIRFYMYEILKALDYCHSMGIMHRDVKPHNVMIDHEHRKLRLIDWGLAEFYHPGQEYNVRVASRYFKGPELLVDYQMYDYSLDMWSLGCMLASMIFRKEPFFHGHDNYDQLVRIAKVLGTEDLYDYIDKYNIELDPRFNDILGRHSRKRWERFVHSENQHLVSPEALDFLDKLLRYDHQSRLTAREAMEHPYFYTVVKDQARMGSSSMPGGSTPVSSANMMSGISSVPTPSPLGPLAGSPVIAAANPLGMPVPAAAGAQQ
For test [15] the target is unchanged. The following applies: at 1 µM.
Test [16] has as its target T4, Inhibitor of nuclear factor kappa-B kinase subunit alpha (Homo sapiens) (UniProt O15111).
T4 sequence (whole entry): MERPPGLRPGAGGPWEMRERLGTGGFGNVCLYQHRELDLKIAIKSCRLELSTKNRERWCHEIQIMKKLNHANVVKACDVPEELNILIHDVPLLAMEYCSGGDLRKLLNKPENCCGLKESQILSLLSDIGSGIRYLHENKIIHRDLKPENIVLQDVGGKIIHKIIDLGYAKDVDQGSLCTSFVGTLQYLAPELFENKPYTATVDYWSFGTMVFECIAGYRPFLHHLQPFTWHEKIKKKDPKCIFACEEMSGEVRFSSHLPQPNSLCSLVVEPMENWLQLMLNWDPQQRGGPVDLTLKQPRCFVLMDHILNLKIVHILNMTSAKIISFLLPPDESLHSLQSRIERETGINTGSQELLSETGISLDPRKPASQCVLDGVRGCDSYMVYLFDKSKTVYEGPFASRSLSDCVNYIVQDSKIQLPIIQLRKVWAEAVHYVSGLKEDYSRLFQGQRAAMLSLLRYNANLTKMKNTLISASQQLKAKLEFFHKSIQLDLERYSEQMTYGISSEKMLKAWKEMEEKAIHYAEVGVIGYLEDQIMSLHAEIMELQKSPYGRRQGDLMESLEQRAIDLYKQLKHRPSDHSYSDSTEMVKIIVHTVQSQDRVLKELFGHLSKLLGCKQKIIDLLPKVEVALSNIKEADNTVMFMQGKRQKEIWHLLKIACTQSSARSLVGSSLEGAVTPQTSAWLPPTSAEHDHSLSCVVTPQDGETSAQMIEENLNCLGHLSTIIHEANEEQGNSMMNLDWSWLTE
The following applies: at 0.1 µM.

Test [17] has as its target T4, Inhibitor of nuclear factor kappa-B kinase subunit alpha (Homo sapiens). The following applies: at 1 µM.
Test [18] has as its target T5, Inhibitor of nuclear factor kappa-B kinase subunit beta (Homo sapiens) (UniProt O14920).
T5 sequence (whole entry): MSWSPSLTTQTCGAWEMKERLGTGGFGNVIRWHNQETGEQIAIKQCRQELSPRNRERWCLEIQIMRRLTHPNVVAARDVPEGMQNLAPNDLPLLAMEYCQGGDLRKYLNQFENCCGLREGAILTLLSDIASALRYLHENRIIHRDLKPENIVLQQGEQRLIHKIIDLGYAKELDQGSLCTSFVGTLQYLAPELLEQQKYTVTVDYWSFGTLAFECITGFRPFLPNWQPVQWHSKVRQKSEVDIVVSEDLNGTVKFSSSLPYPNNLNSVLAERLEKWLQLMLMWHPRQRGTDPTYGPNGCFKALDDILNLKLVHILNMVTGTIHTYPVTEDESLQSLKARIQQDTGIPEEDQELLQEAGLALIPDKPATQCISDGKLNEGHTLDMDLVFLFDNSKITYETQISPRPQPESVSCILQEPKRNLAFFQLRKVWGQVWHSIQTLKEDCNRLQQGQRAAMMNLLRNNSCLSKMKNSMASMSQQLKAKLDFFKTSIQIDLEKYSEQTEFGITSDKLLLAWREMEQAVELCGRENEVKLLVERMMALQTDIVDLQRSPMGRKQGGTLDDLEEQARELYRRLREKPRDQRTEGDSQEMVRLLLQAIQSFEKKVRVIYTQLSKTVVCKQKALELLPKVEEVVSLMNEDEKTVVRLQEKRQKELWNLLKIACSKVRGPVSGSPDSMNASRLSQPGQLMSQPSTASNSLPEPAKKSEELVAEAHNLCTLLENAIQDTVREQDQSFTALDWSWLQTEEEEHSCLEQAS
The note with it: at 0.1 µM.

Test [19] addresses T5, Inhibitor of nuclear factor kappa-B kinase subunit beta (Homo sapiens). The note with it: at 1 µM.
Test [20] deals with T6, Inhibitor of nuclear factor kappa-B kinase subunit epsilon (Homo sapiens) (UniProt Q14164).
T6 sequence (whole entry): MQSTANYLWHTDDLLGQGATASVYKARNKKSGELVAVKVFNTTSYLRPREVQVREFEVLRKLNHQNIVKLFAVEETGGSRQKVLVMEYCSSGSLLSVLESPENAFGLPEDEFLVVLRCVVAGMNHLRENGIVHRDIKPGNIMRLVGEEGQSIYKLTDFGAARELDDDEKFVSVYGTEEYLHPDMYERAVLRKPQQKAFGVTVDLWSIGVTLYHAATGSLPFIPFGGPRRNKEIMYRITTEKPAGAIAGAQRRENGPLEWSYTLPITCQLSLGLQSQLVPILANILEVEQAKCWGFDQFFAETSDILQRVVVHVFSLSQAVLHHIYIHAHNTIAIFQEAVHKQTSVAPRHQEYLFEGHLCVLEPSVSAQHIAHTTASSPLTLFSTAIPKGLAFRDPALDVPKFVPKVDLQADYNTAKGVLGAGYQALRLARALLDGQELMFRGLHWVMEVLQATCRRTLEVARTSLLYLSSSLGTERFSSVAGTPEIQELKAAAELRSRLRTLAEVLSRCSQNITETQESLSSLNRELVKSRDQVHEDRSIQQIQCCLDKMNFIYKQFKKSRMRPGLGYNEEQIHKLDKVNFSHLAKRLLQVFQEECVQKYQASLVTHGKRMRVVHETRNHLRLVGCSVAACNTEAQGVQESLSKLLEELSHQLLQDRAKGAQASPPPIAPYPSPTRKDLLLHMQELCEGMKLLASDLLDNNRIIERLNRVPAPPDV
The following applies: at 0.1 µM.

SMILES strings stand for the structures.

Chain of SRSF protein kinase 1 (Homo sapiens) (Q96SB4 whole entry): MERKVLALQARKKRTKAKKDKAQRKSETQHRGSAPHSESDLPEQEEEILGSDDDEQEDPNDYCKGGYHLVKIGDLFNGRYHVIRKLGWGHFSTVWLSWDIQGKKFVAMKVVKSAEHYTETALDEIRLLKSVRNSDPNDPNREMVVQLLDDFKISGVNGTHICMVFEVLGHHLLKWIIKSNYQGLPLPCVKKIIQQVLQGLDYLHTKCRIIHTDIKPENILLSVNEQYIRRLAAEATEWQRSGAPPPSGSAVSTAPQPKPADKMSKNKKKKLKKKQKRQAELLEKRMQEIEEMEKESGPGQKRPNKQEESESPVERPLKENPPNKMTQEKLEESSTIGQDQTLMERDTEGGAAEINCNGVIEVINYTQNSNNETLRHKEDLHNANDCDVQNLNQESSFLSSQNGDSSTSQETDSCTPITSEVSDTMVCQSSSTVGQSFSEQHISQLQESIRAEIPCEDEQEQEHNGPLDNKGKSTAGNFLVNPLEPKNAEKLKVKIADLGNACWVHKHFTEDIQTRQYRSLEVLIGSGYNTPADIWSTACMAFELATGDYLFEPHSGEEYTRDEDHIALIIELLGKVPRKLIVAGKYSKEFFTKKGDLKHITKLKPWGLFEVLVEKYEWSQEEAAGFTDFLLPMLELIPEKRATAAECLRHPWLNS
Chain of Phosphatidylinositol 4-kinase beta (Homo sapiens) (Q9UBF8 2-816 limits assumed): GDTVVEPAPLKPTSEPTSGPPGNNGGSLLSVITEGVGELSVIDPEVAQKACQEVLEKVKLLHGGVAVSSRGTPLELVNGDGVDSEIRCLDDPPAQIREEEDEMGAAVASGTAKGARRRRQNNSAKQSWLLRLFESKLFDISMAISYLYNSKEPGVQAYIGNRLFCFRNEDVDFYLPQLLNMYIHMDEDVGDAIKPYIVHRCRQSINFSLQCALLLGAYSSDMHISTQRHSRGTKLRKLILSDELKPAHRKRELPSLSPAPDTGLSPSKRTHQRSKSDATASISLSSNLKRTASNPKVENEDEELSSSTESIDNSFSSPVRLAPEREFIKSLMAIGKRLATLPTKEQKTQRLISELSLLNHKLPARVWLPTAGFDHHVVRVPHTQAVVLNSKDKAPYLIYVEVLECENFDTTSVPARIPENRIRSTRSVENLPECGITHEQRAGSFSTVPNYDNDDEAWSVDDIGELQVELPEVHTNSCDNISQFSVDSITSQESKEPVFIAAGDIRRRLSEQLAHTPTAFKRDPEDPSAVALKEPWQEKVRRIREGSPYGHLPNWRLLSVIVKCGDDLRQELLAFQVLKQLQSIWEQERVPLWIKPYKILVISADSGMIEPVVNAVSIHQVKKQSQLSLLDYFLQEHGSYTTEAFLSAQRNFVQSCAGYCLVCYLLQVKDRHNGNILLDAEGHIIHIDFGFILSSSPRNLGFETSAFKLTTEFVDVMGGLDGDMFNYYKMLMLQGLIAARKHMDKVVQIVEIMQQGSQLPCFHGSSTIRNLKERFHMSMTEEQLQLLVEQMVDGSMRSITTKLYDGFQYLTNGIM

Consider `CS(=O)(=O)Nc1cccc(-c2ccc3c(NC(=O)C4CC4)n[nH]c3c2)c1`, for which the inhibition – broadly, the change of the read-out against control, counted positive when it falls – in test [1] is 0.75%; in [2], -2.53%; in [3] it was -4.93%; in test [4], -0.25%; in test [5], -0.59%; in test [6], 1.13%. For the same compound, the inhibition is 4.97% in [7]; -1.63% in test [8]; 4.39% in test [9]; 0.08% in test [10]; -0.74% in test [11]; 1% in test [12]. Besides, the inhibition in test [13] is 0.16%; in [14], -2.9%; in [15], -3.51%; in test [16], -2.77%; in test [17], -6.36%; in test [18], 8.91%. For the same compound, the inhibition in test [19] was determined as 3.62%; in test [20], 2.67%.

In the case of `[O-][S+]1CCN(Cc2ccc(-c3ccc4ncnc(Nc5ccc(OCc6ccccc6)c(Cl)c5)c4c3)o2)CC1`, the inhibition in test [1] was 1.59%; in test [2], -1.34%; in test [3], -2.79%; in test [4], 1.57%; in test [5] it was 0.92%; in test [6], 0.92%. In addition, the inhibition in test [7] is 2.1%; in [8], -2.13%; in [9], -0.85%; in [10], 1.88%; in [11], 0.98%; in test [12], 0.01%. In addition, the inhibition is 2.21% in test [13]; 3.5% in test [14]; 2.9% in test [15]; 2.69% in test [16]; -1.63% in [17]; 2.83% in test [18]. The inhibition in [19] turned out to be 1.96%; in test [20] it was 1.93%.

Regarding `Cc1cc(O)cc(C)c1/C=C/c1cncc(C(=O)N(C)C)c1`, the inhibition is 2.68% in test [1]; -0.98% in [2]; -1.41% in test [3]; 1.77% in [4]; 0.49% in test [5]; 1.59% in [6]. In addition, the inhibition is 1.73% in [7]; -2.1% in test [8]; 0.47% in test [9]; -0.11% in test [10]; -0.49% in [11]; -0.12% in test [12]. Moreover, the inhibition is 0.05% in test [13]; 4.25% in test [14]; 5.95% in [15]; 5.21% in test [16]; 9.29% in [17]; 6.05% in test [18]. Moreover, the inhibition in test [19] stood at 2.23%; in test [20], 2.77%.
